Assay [1] deals with XIP peptide (Xip251-270) binding. Nature of the assay: XIP fragment 251-270 binding compounds – biochemical, small-molecule microarray, fluorescence 635/667 nm, 0.1 µg/mL protein, primary screen (AID 1182). As to conditions: fluorescent protein binding, 635 nm, higher = more signal, called active from +8 up or from −8 down.
Assay [2] concerns XIP peptide (Xip251-270). Nature of the assay: compounds binding XIP fragment 251-270 – biochemical, small-molecule microarray, fluorescence 635/667 nm, 0.5 µg/mL protein, primary screen (AID 1183). The following applies: fluorescence 635 nm, higher = more signal.
Assay [3] is described as follows: blood-stage malaria parasite viability loss – strain 3D7, DAPI fluorescence, 100 nL, primary screen (AID 1184).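 Also: parasites grown inside human red blood cells in medium with human serum.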 The following applies: P. falciparum 3D7 growth, 3 d, higher = more signal.
Assay [4] concerns the target Homeobox protein Hox-A13 (Mus musculus) (UniProt Q62424). Briefly: disruptors of Hoxa13 oligonucleotide interaction – biochemical, fluorescence polarization, labeled oligonucleotide, primary screen (AID 1185). The following applies: Hoxa13:DNA binding, 15 min, higher = more signal, called active from +8 up or from −8 down.
The nature of assay [5]: blockers of DNA damage checkpoint Chk1 activation – imaging, HeLa, hydroxyurea, phospho-Chk1 antibody, percent positive cells, primary screen (AID 1186). The following applies: hydroxyurea-induced phospho-Chk1 immunofluorescence imaging, higher = more signal.
The nature of assay [6]: blockers of DNA damage checkpoint Chk1 activation – imaging, HeLa, hydroxyurea, phospho-Chk1 nuclear intensity, primary screen (AID 1187). As to conditions: hydroxyurea-induced phospho-Chk1 immunofluorescence imaging, higher = more signal.

Activity calls are given as the source filed them. Unless noted, no rule for the calls is given here.

Sequence of Homeobox protein Hox-A13 (Mus musculus) (Q62424 whole entry, looked up): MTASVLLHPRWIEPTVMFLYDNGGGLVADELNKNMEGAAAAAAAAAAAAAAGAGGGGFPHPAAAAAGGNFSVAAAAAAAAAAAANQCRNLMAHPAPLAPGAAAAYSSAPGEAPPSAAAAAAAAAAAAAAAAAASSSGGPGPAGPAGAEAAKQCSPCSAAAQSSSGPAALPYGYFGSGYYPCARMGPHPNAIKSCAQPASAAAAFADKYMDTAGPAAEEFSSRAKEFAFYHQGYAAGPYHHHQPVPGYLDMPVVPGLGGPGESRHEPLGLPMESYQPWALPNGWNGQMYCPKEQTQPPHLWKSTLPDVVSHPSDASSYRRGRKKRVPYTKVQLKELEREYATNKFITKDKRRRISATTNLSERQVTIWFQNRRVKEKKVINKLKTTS

In the case of `CC1CC/C=C\[C@H]2OC34C=CCN(Cc5ccccc5)C(=O)[C@H]3N(CCCO)C(=O)[C@@H]4C2C(=O)O1` (some centres not stated), the composite z-score in assay [1] is 0.15 (inactive); in assay [2] it was 0.737. The z-score in assay [3] was 0.295; in assay [4] it was -4.95 (inactive); in assay [5], -0.364 (inactive); in assay [6], -0.491 (inactive).
For the compound `CCC[C@@H]1C[C@@]1(CCC)[C@@H](NC(=O)c1ccccc1)c1cccc(Cl)c1`, the composite z-score is 0.11 (inactive) in assay [1] and -0.211 in assay [2]. Also, the z-score is -0.348 in assay [3], 2.13 (inactive) in assay [4], -0.769 (inactive) in assay [5] and -0.608 (inactive) in assay [6].
On to `C=C[C@H](CO[Si](CC)(CC)CC)N(Cc1ccc(OC(C)=O)c(OC)c1)S(=O)(=O)c1ccc(Br)cc1`, for which the results for the composite z-score in assay [1] and in assay [2] were 1.38 (inactive) and 0.88, respectively. For the same compound, the z-score in assay [3] is 0.378; in assay [4], 0.476 (inactive); in assay [5], -0.528 (inactive); in assay [6], -0.508 (inactive).
With `NC(=O)NCC#Cc1ccc2c(c1)[C@]1(C(=O)N2)[C@H](C(=O)Nc2nc3ccccc3s2)[C@H]2C(=O)O[C@H](c3ccccc3)[C@H](c3ccccc3)N2[C@@H]1c1ccccc1OCCO`, the composite z-score in assay [1] is 0.478 (inactive); in assay [2] it was 0.606. Also, the z-score in assay [3] was -1.74; in assay [4] it was 2.54 (inactive); in assay [5], 0.302 (inactive); in assay [6], 0.603 (inactive).
Consider `COC(=O)C(CC#Cc1ccc2c(c1)[C@]1(C(=O)N2)[C@H](C(=O)Nc2nc3ccccc3s2)[C@H]2C(=O)O[C@H](c3ccccc3)[C@H](c3ccccc3)N2[C@@H]1c1ccc(O)cc1)C(=O)OC`, for which the composite z-score in assay [1] is 0.297 (inactive); in assay [2] it was 0.794. The z-score is -1.89 in assay [3], -0.424 (inactive) in assay [4], -0.558 (inactive) in assay [5] and -1.09 (inactive) in assay [6].
With `COc1ccc(/C=C/C=O)cc1`, the composite z-score in assay [1] is -0.338 (inactive); in assay [2], 0.185. In addition, the z-score was 1.01 in assay [3], 0.0055 (inactive) in assay [4], 0.0257 (inactive) in assay [5] and 0.0335 (inactive) in assay [6].
On to `COCCOC(=O)N1C(=O)[C@@]2(c3cc(C#CCCO)ccc31)[C@H](C(=O)N1CCCCCCC1)[C@H]1C(=O)O[C@H](c3ccccc3)[C@H](c3ccccc3)N1[C@@H]2c1ccc(OCCO)cc1`, for which the results for the composite z-score in assay [1] and in assay [2] were 1.29 (inactive) and 0.666, respectively. Moreover, the z-score in assay [3] was -1.5; in assay [4], -11 (active); in assay [5], -0.201 (inactive); in assay [6], 0.0919 (inactive).
Take `O=C(NC1CC1)[C@@H]1c2ccccc2C(=O)N(Cc2ccccc2Cl)[C@H]1c1ccc(CO)cc1`: the figures for the composite z-score in assay [1] and in assay [2] were 0.628 (inactive) and 0.119, respectively. Moreover, the z-score in assay [3] was -0.46; in assay [4], -2.23 (inactive); in assay [5] it was -0.825 (inactive); in assay [6], -1.13 (inactive).
For the compound `Cc1ccc(S[C@]2(C(=O)NCCCN(C)C)CC(=O)N(Cc3ccccc3C(F)(F)F)[C@@H]2c2ccc(CO)cc2)cc1`, the figures for the composite z-score in assay [1] and in assay [2] were 0.0209 (inactive) and -0.328, respectively. Also, the z-score in assay [3] is -1.02; in assay [4] it was -1.25 (inactive); in assay [5], -0.0292 (inactive); in assay [6], 0.135 (inactive).
Regarding `OCCCC1=CC(c2cccs2)N(Cc2cc3c(cc2Br)OCO3)CC1` (configuration not stated), the composite z-score was 0.412 (inactive) in assay [1] and 0.435 in assay [2]. For the same compound, the z-score in assay [3] is -1.82; in assay [4], -2.36 (inactive); in assay [5] it was 0.32 (inactive); in assay [6], 0.998 (inactive).
Turning to `CC(C)N1C(=O)c2ccccc2[C@](C)(C(=O)NCCN2CCOCC2)[C@@H]1c1ccc(CO)cc1`, the composite z-score in assay [1] is 0.0317 (inactive); in assay [2], -0.119. Besides, the z-score was 0.437 in assay [3], -3.78 (inactive) in assay [4], -0.155 (inactive) in assay [5] and -0.332 (inactive) in assay [6].
As for `CCOC(=O)C[C@H]1[C@H](OC(=O)c2ccc(C(=O)c3ccccc3)cc2)[C@@H](NC(=O)c2ccc3ccccc3c2)c2cc(OCCCO)ccc2N1C(=O)Cc1ccc(OC)cc1`, the composite z-score in assay [1] was 0.135 (inactive); in assay [2], -0.011. Besides, the z-score in assay [3] was -1.06; in assay [4], -1.59 (inactive); in assay [5] it was -0.0477 (inactive); in assay [6], -0.0525 (inactive).
Consider `COC(=O)[C@@]1(Cc2ccc(OC)cc2)[C@H]2c3cc(C(=O)N(C)C)n(Cc4ccc(S(C)(=O)=O)cc4)c3C[C@H]2CN1C(=O)c1ccccc1`, for which the composite z-score in assay [1] is 1.64 (inactive); in assay [2], 0.233. Also, the z-score was -0.0665 in assay [3], -5.38 (inactive) in assay [4], -0.907 (inactive) in assay [5] and -1.03 (inactive) in assay [6].
Regarding `O=C1NC(=O)C2C1C=CC(C(O)c1cc(C(F)(F)F)cc(C(F)(F)F)c1)N2Nc1ccccn1` (configuration not stated), the figures for the composite z-score in assay [1] and in assay [2] were 0.604 (inactive) and 0.797, respectively. The z-score in assay [3] was -0.352; in assay [4], -3.28 (inactive); in assay [5], 0.429 (inactive); in assay [6], 0.178 (inactive).
Consider `C=CC1(C(=O)OC)CC=C(C(=O)OC)CC1` (configuration not stated), for which the results for the composite z-score in assay [1] and in assay [2] were 0.552 (inactive) and 0.992, respectively. In addition, the z-score was 0.928 in assay [3], -1.09 (inactive) in assay [4], -1.36 (inactive) in assay [5] and -1.26 (inactive) in assay [6].
For `COC(=O)[C@@]1(Cc2ccc(OC)cc2)[C@H]2c3cc(C(=O)N4CCCC4)n(Cc4ccc(C)c(F)c4F)c3C[C@H]2CN1C(=O)c1ccccc1`, the composite z-score in assay [1] was 0.128 (inactive); in assay [2], 0.715. For the same compound, the z-score in assay [3] is -1.12; in assay [4] it was -0.498 (inactive); in assay [5] it was -0.0213 (inactive); in assay [6], -0.423 (inactive).
On to `COC(=O)[C@@]1(CCS(=O)(=O)c2ccccc2)N=C(c2ccc(OCCCO)cc2)O[C@H]1c1ccccc1CN=[N+]=[N-]`, for which the values for the composite z-score in assay [1] and in assay [2] were 1.24 (inactive) and 0.769, respectively. Besides, the z-score in assay [3] is -2.07; in assay [4], -0.977 (inactive); in assay [5], -0.395 (inactive); in assay [6], -0.74 (inactive).
